According to PubChem BioAssay (NCATS):
Unmarked numbers belong to inactive results. Activity calls are given as the source filed them. Calls follow the shape of the dose curve; as a rule, active = well fitted curve in the direction sought with a large enough effect; inconclusive = small, poorly fitted or top-dose-only effect, or another doubt; inactive = no such curve, though single readings can be large or run the other way.

What follows are compounds tested against Guanine nucleotide-binding protein G(i) subunit alpha-1 (Homo sapiens) (UniProt P63096) (assay: qHTS Assay for Inhibitors of RGS12 GoLoco Motif Activity (Green Fluorophore) (AID 879;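 also: 0% = labeled peptide with Gαi1 and full inhibition = labeled peptide alone without protein; negative values mean loss of peptide binding seen as reduced polarization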)). Conditions: Galphai1/FITC-RGS12 GoLoco peptide, fluorescence polarization; series mostly up to 57.1 µM; activity, negative = inhibition: at the top concentration.
Source text: Assay Overview: NIH Molecular Libraries Screening Centers Network [MLSCN] NIH Chemical Genomics Center [NCGC] MLSCN Grant: NS053754-01 Assay Provider: Siderovski, David P, University of North Carolina at Chapel Hill G-protein-coupled receptors (GPCRs) are major targets for drug discovery. The regulator of G-protein signaling (RGS)-protein family has important roles in GPCR signal transduction. RGS proteins contain a conserved RGS-box, which is often accompanied by other signaling regulatory elements. RGS proteins accelerate the deactivation of G proteins to reduce GPCR signaling; however, some also have an effector function and transmit signals. Combining GPCR agonists with RGS inhibitors should potentiate responses, and could markedly increase the agonist's regional specificity. The diversity of RGS proteins with highly localized and dynamically regulated distributions in brain makes them attractive targets for pharmacotherapy of central nervous system disorders. […] A complex of Gai1 and fluorescently labeled G-alpha-binding peptide (the "GoLoco motif") derived from RGS12 is incubated with library members. Inhibitors of the binding are detected by a decrease in the fluorescence polarization (FP) of the fluorophore. Protein was supplied by Prof. David Siderovski, University of North Carolina at Chapel Hill.
Assay Protocol: Reagents/Controls: Assay Buffer: 10 mM Tris-HCl, 150 mM NaCl, 0.1 mM GDP (prepared fresh), and 0.05% NP40 at pH 7.5. […] 10 nM FITC labeled peptide/50 nM protein in columns 1, 2, 5 - 48. Titration of unlabeled peptide control ([H][…][NH2], custom synthesized and HPLC-purified by Tufts University Core Facility) from 10 mM, then 1:2 dilution, 16-point in duplicate, pin-transferred to column 2, rows 1 to 32. Column 1 is neutral. FITC-labeled RGS12-GoLoco peptide was custom-synthesized and HPLC-purified by Michael Berne of Tufts University Assay Steps. Four uL of reagents were dispensed to 1536-well Greiner black solid-bottom plates. Compounds and controls (23 nL) were transferred via Kalypsys PinTool. The plates were incubated for 10 min at room temperature, and then read on ViewLux (Perkin-Elmer) High-throughput CCD imager using FITC polarization filter sets for the fluorescein-labeled decapeptide probe.During dispense, reagent bottles were kept submerged into 4 deg C water bath and all liquid lines were covered with aluminum foil to minimize probe and protein degradation. All screening operations were performed on a Kalypsys robotic system (Kalypsys, Inc., San Diego, CA) containing one RX-130 and two RX-90 anthropomorphic robotic arms.

Sequence of Guanine nucleotide-binding protein G(i) subunit alpha-1 (Homo sapiens) (P63096 whole entry, looked up): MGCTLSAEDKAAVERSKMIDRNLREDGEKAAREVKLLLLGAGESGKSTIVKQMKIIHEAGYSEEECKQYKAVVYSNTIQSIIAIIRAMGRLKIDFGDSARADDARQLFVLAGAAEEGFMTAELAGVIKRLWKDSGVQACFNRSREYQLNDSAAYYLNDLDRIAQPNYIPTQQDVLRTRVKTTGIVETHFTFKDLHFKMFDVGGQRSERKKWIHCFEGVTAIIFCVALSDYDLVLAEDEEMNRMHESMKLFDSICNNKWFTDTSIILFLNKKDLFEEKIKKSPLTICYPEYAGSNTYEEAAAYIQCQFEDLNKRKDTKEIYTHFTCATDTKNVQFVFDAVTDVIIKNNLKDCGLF

| Compound | activity, negative = inhibition [%] | outcome |
| --- | --- | --- |
| C[C@@]12CC[C@H]3[C@@H](CC=C4C[C@H](OS(=O)(=O)O)CC[C@]43C)[C@H]1CCC2=O | -0.577 |  |
| CC(=O)[C@@H]1CC[C@H]2[C@H]3CC[C@H]4C[C@@H](O)CC[C@]4(C)[C@@H]3CC[C@]12C | -17.6 |  |
| C[C@@H]1O[C@H]1P(=O)(O)O | -3.03 |  |
| C[Se]C[C@@H](N)C(=O)O | 0.893 |  |
| COC(=O)[C@H](N)CCCN=C(N)N[N+](=O)[O-] | -11 |  |
| C#CCN[C@@H](C)Cc1ccccc1 | 5.31 |  |
| O=C(O)[C@H]1CCN1 | -3.65 |  |
| CC(C)N[C@@H](C)Cc1ccc(I)cc1 | -13.2 |  |
| NC[C@H](O)c1cc(O)c(O)cc1F | -25.8 |  |
| COc1cc(C[C@H](C)N)c(OC)cc1I |  | inactive |
| CCCN1CC[C@@H]2c3cc(O)ccc3CC[C@H]21 | 1.45 |  |
| CCn1cnc2c(Nc3cccc(Cl)c3)nc(N[C@@H]3CCCC[C@H]3N)nc21 | 8.82 |  |
| C[C@@]12CC[C@H]3[C@@H](CC[C@@H]4C[C@H](O)CC[C@]43C)[C@H]1CC[C@H]2O | 11.7 |  |
| CCN(CC)c1ncnc2c1ncn2[C@@H]1O[C@@H](COP(=O)(O)OP(=O)(O)C(Br)(Br)P(=O)(O)O)[C@H](O)[C@@H]1O | 3.71 |  |
| N[C@H](Cc1ccc(N(CCCl)CCCl)cc1)C(=O)O | -5.59 |  |
| CC(=O)OCC1=C(C(=O)[O-])N2C(=O)[C@@H](NC(=O)CCC[C@@H](N)C(=O)[O-])[C@@H]2SC1.[Zn+2] | 16 |  |
| C[C@@H](Cc1ccc(O)cc1)NC[C@@H](O)c1cc(O)cc(O)c1 | -24.1 |  |
| CC(=O)c1c(O)c(C)c(O)c(Cc2c(O)c3c(c(C(=O)/C=C\c4ccccc4)c2O)OC(C)(C)C=C3)c1O | 4.36 |  |
| C[C@]12CC[C@H](O)C[C@@H]1CC[C@H]1[C@H]2CC[C@]2(C)[C@H](C(=O)CO)CC[C@@H]12 | -7.96 |  |

| Compound | activity, negative = inhibition [%] | outcome |
| --- | --- | --- |
| C[C@]12CC[C@H](O)CC1=CC[C@@H]1[C@H]2CC[C@]2(C)C(=O)CC[C@H]12 | -14.2 |  |
| COc1ccc2c3c1O[C@@H]1C(=O)CC[C@@]4(O)[C@@H](C2)N(CC2CC2)CC[C@]314 | -21.1 |  |
| NC(=O)CN1C[C@@H](O)CC1=O | -9.21 |  |
| Oc1ccc2c3c1O[C@@H]1c4[nH]c5c(c4C[C@@]4(O)[C@@H](C2)N(CC2CC2)CC[C@]314)C[C@]1(O)[C@@H]2Cc3ccc(O)c4c3[C@@]1(CCN2CC1CC1)[C@H]5O4 | -13.8 |  |
| CO[C@@H]1CC=C2CCN3CCC4=C(CC(=O)OC4)[C@]23C1 | -11.1 |  |
| C[C@@H]1Cc2cc3c(cc2C(c2ccc(N)cc2)=NN1)OCO3 | 3.08 |  |
| CCNC(=O)[C@@H]1O[C@@H](n2cnc3c(N)ncnc32)[C@@H](O)[C@H]1O | -3.25 |  |
| Nc1ncnc2c1ncn2[C@@H]1O[C@@H](COP(=O)(O)CP(=O)(O)OP(=O)(O)O)[C@H](O)[C@@H]1O | -1.41 |  |
| C[N+]1(C)C2CC(OC(=O)C(CO)c3ccccc3)CC1[C@@H]1O[C@H]21 (stereo partly drawn) |  | inactive |
| C[C@@]12CC[C@H]3[C@@H](CCC4=C(O)C(=O)CC[C@]43C)[C@H]1CCC2=O | -11.4 |  |
| C[N+]1(C)CCc2cc3c(cc2[C@@H]1[C@@H]1OC(=O)c2c1ccc1c2OCO1)OCO3 | 12.5 |  |
| N[C@H](Cn1ccc(=O)[nH]c1=O)C(=O)O | -8.09 |  |
| COc1cc([C@@H](O)CN)ccc1O | -14.5 |  |
| N[C@H](CCl)C(=O)O | -2.05 |  |
| COc1ccc2c(c1O)-c1cccc3c1[C@H](C2)N(C)CC3 | -26 |  |
| CC(C)C[C@H](NP(=O)(O)O[C@@H]1O[C@@H](C)[C@@H](O)[C@@H](O)[C@H]1O)C(=O)N[C@@H](Cc1c[nH]c2ccccc12)C(=O)O | 3.48 |  |
| C=CCN1CC[C@]23c4c5ccc(O)c4O[C@@H]2/C(=N/NC(=O)c2ccccc2)CC[C@@]3(O)[C@H]1C5 | 6.52 |  |
| O=C(O)[C@H]1[C@H](C(=O)O)[C@H]2CC[C@@H]1O2 | 4.33 |  |
| COc1ccc2c(c1)[C@]13CCCC[C@@H]1[C@H](C2)NCC3 | -11.6 |  |
